In PubChem BioAssay (NCI) one finds growth inhibition data, which are given here for 10 molecules.

Test [1] is described as follows: NCI Yeast Anticancer Drug Screen. Data for the rad50 strain (AID 155).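 Note: 0% = growth of vehicle-only cultures of the same strain.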 As to conditions: S. cerevisiae rad50 strain growth inhibition, hits give high values. In short, it runs like this:
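Compounds were tested on a yeast strain with an engineered DNA damage repair alteration; the reported value is growth inhibition normalised to vehicle treatment.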

The nature of test [2]: NCI Yeast Anticancer Drug Screen. Data for the mec2-1 strain (AID 157). The conditions noted are these: S. cerevisiae mec2-1 strain, hits give high values. The method, boiled down: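 Test agents were screened against the mec2-1 yeast strain, with defined DNA repair or cell cycle alteration. Growth was scored as inhibition against vehicle-only controls.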
The nature of test [3]: NCI Yeast Anticancer Drug Screen. Data for the sgs1 mgt1 strain (AID 161).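 Note: 0% = growth of cultures given vehicle only.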 As to conditions: S. cerevisiae sgs1 mgt1 strain, hits give high values. The method, boiled down:
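Test agents were incubated with a DNA-repair-mutant yeast strain. Growth was then read and compared against vehicle-treated controls.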

A short description of test [4]: NCI Yeast Anticancer Drug Screen. Data for the cln2 rad14 strain (AID 165).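 Note: 0% = growth equal to vehicle treated cultures.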 As to conditions: S. cerevisiae cln2 rad14 strain, hits give high values. The method, boiled down:
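Growth of compound-exposed yeast (cln2 rad14 genotype) measured and expressed as inhibition relative to vehicle.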

Test [5] is described as follows: NCI Yeast Anticancer Drug Screen. Data for the bub3 strain (AID 167). The conditions noted are these: S. cerevisiae bub3 mutant strain, hits give high values. In short, it runs like this: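 Growth of a checkpoint-deficient yeast mutant is measured after compound exposure. Values represent inhibition relative to vehicle.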
Test [6] in a line: NCI Yeast Anticancer Drug Screen. Data for the mlh1 rad18 strain (AID 175). The conditions noted are these: S. cerevisiae mlh1 rad18 strain growth inhibition, hits give high values. In short, it runs like this: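 In this whole-cell yeast screen, a strain with altered DNA damage repair is challenged with compound, and its growth is measured against matched vehicle-treated controls.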

[7] abbreviates: at 5.0 µM (retest, dose inferred, filed as 0.5).
[8] abbreviates: at 50.0 µM (retest, dose inferred, filed as 5.0).

The panel holds about 79,000 compounds, 15% with a hit somewhere; the sample as a whole holds those more often. A number with no mark means an inactive call. Calls of active or inactive are those of the source. Cut-off read from the data, not from the text of the source: active = growth inhibition above about 70%; inactive = the rest.

As for `COc1ccc(/C=N/NC(=O)c2ccco2)cc1OC`, the growth inhibition was -5% in test [1] (setting [7]); 0% in test [1] (setting [8]); 63.5% in test [1] (at 50.0 µM); -5% in test [2] (setting [7]); -15% in test [2] (setting [8]); 73.2% (active) in test [2] (at 50.0 µM). The growth inhibition is -3% in test [3] (setting [7]); 5% in test [3] (setting [8]); 23.8% in test [3] (at 50.0 µM); -21% in test [4] (setting [7]); -20% in test [4] (setting [8]); 19.1% in test [4] (at 50.0 µM). Also, the growth inhibition in test [5] (setting [7]) is -7%; in test [5] (setting [8]) it was -13%; in test [5] (at 50.0 µM), 56.2%; in test [6] (setting [7]), -6%; in test [6] (setting [8]), -14%; in test [6] (at 50.0 µM), 35.8%.

For the molecule `CC(C)(C)N1C(=O)C(Cl)(C#N)C1c1ccccc1` (stereo not given), the growth inhibition in test [1] (setting [7]) is 7%; in test [1] (setting [8]) it was 25%; in test [1] (at 50.0 µM), 43.5%; in test [2] (setting [7]), -4%; in test [2] (setting [8]) it was 8%; in test [2] (at 50.0 µM) it was 26.6%. The growth inhibition in test [3] (setting [7]) is -3%; in test [3] (setting [8]) it was 27%; in test [3] (at 50.0 µM), 73.5% (active); in test [4] (setting [7]), 9%; in test [4] (setting [8]), 11%; in test [4] (at 50.0 µM) it was 19.9%. For the same molecule, the growth inhibition in test [5] (setting [7]) was -1%; in test [5] (setting [8]) it was 0%; in test [5] (at 50.0 µM) it was -6.3%; in test [6] (setting [7]) it was -11%; in test [6] (setting [8]), 26%; in test [6] (at 50.0 µM), 72.5% (active).

`CCCCCOC(=O)c1ccc(O)cc1`: the growth inhibition in test [1] (setting [7]) is -3%; in test [1] (setting [8]), 98% (active); in test [1] (at 50.0 µM), -3.65%; in test [2] (setting [7]), 7%; in test [2] (setting [8]) it was 100% (active); in test [2] (at 50.0 µM), 36%. Moreover, the growth inhibition in test [3] (setting [7]) was 2%; in test [3] (setting [8]), 99% (active); in test [3] (at 50.0 µM), 51.2%; in test [4] (setting [7]), -9%; in test [4] (setting [8]), 97% (active); in test [4] (at 50.0 µM), 13.1%. Moreover, the growth inhibition was 32% in test [5] (setting [7]); 99% (active) in test [5] (setting [8]); 88.9% (active) in test [5] (at 50.0 µM); 3% in test [6] (setting [7]); 99% (active) in test [6] (setting [8]); 15.4% in test [6] (at 50.0 µM).

With `O=[N+]([O-])c1cccc(S(=O)(=O)Nc2cccc3ccccc23)c1`, the growth inhibition in test [1] (setting [7]) is 4%; in test [1] (setting [8]), 97% (active); in test [1] (at 50.0 µM) it was 99% (active); in test [2] (setting [7]), 1%; in test [2] (setting [8]), 98% (active); in test [2] (at 50.0 µM), 99.2% (active). Besides, the growth inhibition in test [3] (setting [7]) is 2%; in test [3] (setting [8]), 97% (active); in test [3] (at 50.0 µM), 99.2% (active); in test [4] (setting [7]), 4%; in test [4] (setting [8]), 98% (active); in test [4] (at 50.0 µM), 99.2% (active). The growth inhibition in test [5] (setting [7]) is 1%; in test [5] (setting [8]), 97% (active); in test [5] (at 50.0 µM) it was 99.2% (active); in test [6] (setting [7]) it was -3%; in test [6] (setting [8]), 97% (active); in test [6] (at 50.0 µM), 98.7% (active).

Turning to `Cn1cc(CCC(=O)C2C=CC=CC2=NC(=O)CCCl)c2ccccc21` (stereo not given), the growth inhibition was 11% in test [1] (setting [7]); 7% in test [1] (setting [8]); -3.6% in test [1] (at 50.0 µM); 7% in test [2] (setting [7]); -6% in test [2] (setting [8]); 12.8% in test [2] (at 50.0 µM). Besides, the growth inhibition in test [3] (setting [7]) was -1%; in test [3] (setting [8]) it was -20%; in test [3] (at 50.0 µM), -4%; in test [4] (setting [7]), 14%; in test [4] (setting [8]), 14%; in test [4] (at 50.0 µM), 14.3%. Besides, the growth inhibition is 11% in test [5] (setting [7]); 7% in test [5] (setting [8]); 8.95% in test [5] (at 50.0 µM); -2% in test [6] (setting [7]); 1% in test [6] (setting [8]); -17.1% in test [6] (at 50.0 µM).

With `CN1C/C(=C\c2ccc(Cl)cc2)C(=O)/C(=C/c2ccc(Cl)cc2)C1`, the growth inhibition was 78% (active) in test [1] (setting [7]); 98% (active) in test [1] (setting [8]); 87.2% (active) in test [1] (at 50.0 µM); 73% (active) in test [2] (setting [7]); 99% (active) in test [2] (setting [8]); 88.5% (active) in test [2] (at 50.0 µM). The growth inhibition in test [3] (setting [7]) was 79% (active); in test [3] (setting [8]) it was 99% (active); in test [3] (at 50.0 µM) it was 91% (active); in test [4] (setting [7]) it was 78% (active); in test [4] (setting [8]), 97% (active); in test [4] (at 50.0 µM), 88% (active). In addition, the growth inhibition is 84% (active) in test [5] (setting [7]); 97% (active) in test [5] (setting [8]); 87.8% (active) in test [5] (at 50.0 µM); 83% (active) in test [6] (setting [7]); 98% (active) in test [6] (setting [8]); 85.2% (active) in test [6] (at 50.0 µM).

As for `N#CC1Sc2ccccc2N1C(=O)Oc1ccccc1` (stereo not given), the growth inhibition in test [1] (setting [7]) is 3%; in test [1] (setting [8]), 98% (active); in test [1] (at 50.0 µM) it was 98.8% (active); in test [2] (setting [7]), 0%; in test [2] (setting [8]), 98% (active); in test [2] (at 50.0 µM) it was 98.7% (active). The growth inhibition in test [3] (setting [7]) was 5%; in test [3] (setting [8]), 98% (active); in test [3] (at 50.0 µM) it was 98.8% (active); in test [4] (setting [7]) it was 3%; in test [4] (setting [8]), 97% (active); in test [4] (at 50.0 µM), 98.2% (active). The growth inhibition in test [5] (setting [7]) is 15%; in test [5] (setting [8]) it was 98% (active); in test [5] (at 50.0 µM), 99.1% (active); in test [6] (setting [7]), 5%; in test [6] (setting [8]), 98% (active); in test [6] (at 50.0 µM) it was 98.8% (active).

As to `O=C1C=CC(Nc2cccc([N+](=O)[O-])c2)C1Nc1cccc([N+](=O)[O-])c1` (stereo not given), the growth inhibition in test [1] (setting [7]) was -21%; in test [1] (setting [8]), -16%; in test [1] (at 50.0 µM), 92.3% (active); in test [2] (setting [7]), 16%; in test [2] (setting [8]), -9%; in test [2] (at 50.0 µM), 89.2% (active). The growth inhibition in test [3] (setting [7]) was -11%; in test [3] (setting [8]) it was -11%; in test [3] (at 50.0 µM), 91.5% (active); in test [4] (setting [7]), -8%; in test [4] (setting [8]), -24%; in test [4] (at 50.0 µM), 90.7% (active). Besides, the growth inhibition in test [5] (setting [7]) was 19%; in test [5] (setting [8]) it was -4%; in test [5] (at 50.0 µM), 90.7% (active); in test [6] (setting [7]), -29%; in test [6] (setting [8]), -19%; in test [6] (at 50.0 µM), 91.7% (active).

On to `Cc1nn(CCO)c(=O)c(C#N)c1C`, for which the growth inhibition in test [1] (setting [7]) was 1%; in test [1] (setting [8]) it was 17%; in test [1] (at 50.0 µM), 66.2%; in test [2] (setting [7]) it was 5%; in test [2] (setting [8]) it was 16%; in test [2] (at 50.0 µM), 49%. Moreover, the growth inhibition in test [3] (setting [7]) is 2%; in test [3] (setting [8]), 14%; in test [3] (at 50.0 µM), 61.7%; in test [4] (setting [7]) it was -1%; in test [4] (setting [8]), -5%; in test [4] (at 50.0 µM), 11.7%. Moreover, the growth inhibition was 19% in test [5] (setting [7]); 77% (active) in test [5] (setting [8]); 34.1% in test [5] (at 50.0 µM); 5% in test [6] (setting [7]); 30% in test [6] (setting [8]); 50.5% in test [6] (at 50.0 µM).

`COc1ccccc1NC(=O)Oc1ccc(C(C)(CCC(=O)O)c2ccc(OC(=O)Nc3ccccc3OC)cc2)cc1`: the growth inhibition is -2% in test [1] (setting [7]); 13% in test [1] (setting [8]); -9.65% in test [1] (at 50.0 µM); 8% in test [2] (setting [7]); 25% in test [2] (setting [8]); -1.8% in test [2] (at 50.0 µM). Further, the growth inhibition was -31% in test [3] (setting [7]); -7% in test [3] (setting [8]); 11.7% in test [3] (at 50.0 µM); 2% in test [4] (setting [7]); -20% in test [4] (setting [8]); 39.8% in test [4] (at 50.0 µM). The growth inhibition in test [5] (setting [7]) is 0%; in test [5] (setting [8]), 15%; in test [5] (at 50.0 µM) it was 8.05%; in test [6] (setting [7]), -26%; in test [6] (setting [8]), -45%; in test [6] (at 50.0 µM) it was -24.6%.
